Data from PubChem BioAssay (NCATS).
Inconclusive results are not listed. The source made the active and inactive calls. The call rests on the fitted dose curve; in most records, active means well fitted curve in the direction sought with a large enough effect; inconclusive means small, poorly fitted or top-dose-only effect, or another doubt; inactive means no such curve, though single readings can be large; an effect the other way counts as inactive or inconclusive.

Test system: not listed separately
Test: Confirmation and Secondary Assay for Modulators of Hemoglobin Beta Chain Splicing at IVS2 705 locus (AID 930);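 further: HeLa cells stably expressing the EGFP-705 splicing reporter; GFP fluorescence per well restored by corrected splicing of the IVS2-705 intron in EGFP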
Settings: HeLa EGFP-705 splicing reporter, GFP fluorescence, 48 h; series mostly up to 46.1 µM
Outline: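 Read-out: total peak GFP fluorescence per well (488 nm excitation, 500-520 nm emission) by laser-scanning cytometry. Cells: HeLa EGFP-705 splicing reporter, 2 days compound exposure in Optimem/2% FCS.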

Potency, inactive:
NC(=O)c1ncn(C2OC(CO)C(O)C2O)c1N (stereo unspecified)
OCCN1CC(O)C(O)C(O)C1CO (stereo unspecified)
CC(CCC(=O)O)C1CCC2C3C(=O)C[C@@H]4CC(=O)CC[C@@]4(C)C3CC(=O)[C@]12C (stereo partly specified)
COc1cccc(OC)c1C(=O)NC1C(=O)N2C1SC(C)(C)C2C(=O)O (stereo unspecified)
OCC1O[C@H](Oc2ccc(O)cc2)C(O)C(O)C1O (stereo partly specified)
CC1OC(OCC2OC(Oc3c(-c4ccc(OCCO)c(OCCO)c4)oc4cc(OCCO)cc(O)c4c3=O)C(O)C(O)C2O)[C@@H](O)C(O)C1O (stereo partly specified)

Molecular target: ATP-dependent 6-phosphofructokinase (Trypanosoma brucei brucei) (UniProt O15648)
Test: qHTS Assay to Find Inhibitors of T. brucei phosphofructokinase: hit validation (AID 492961);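 further: luminescence reports ADP formed as PFK phosphorylates fructose-6-phosphate with ATP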
Settings: T. brucei PFK, ADP-Glo luminescence; series mostly up to 51.4 µM
Outline: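 Percent activity derived from corrected luminescence, normalized between 0x and 1x enzyme controls, then fitted to concentration-response curves. Conditions: 1.25 nM PFK, 0.1 mM ATP, 0.5 mM F6P, 45 min RT.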

ATP-dependent 6-phosphofructokinase (Trypanosoma brucei brucei), sequence (O15648 whole entry, looked up): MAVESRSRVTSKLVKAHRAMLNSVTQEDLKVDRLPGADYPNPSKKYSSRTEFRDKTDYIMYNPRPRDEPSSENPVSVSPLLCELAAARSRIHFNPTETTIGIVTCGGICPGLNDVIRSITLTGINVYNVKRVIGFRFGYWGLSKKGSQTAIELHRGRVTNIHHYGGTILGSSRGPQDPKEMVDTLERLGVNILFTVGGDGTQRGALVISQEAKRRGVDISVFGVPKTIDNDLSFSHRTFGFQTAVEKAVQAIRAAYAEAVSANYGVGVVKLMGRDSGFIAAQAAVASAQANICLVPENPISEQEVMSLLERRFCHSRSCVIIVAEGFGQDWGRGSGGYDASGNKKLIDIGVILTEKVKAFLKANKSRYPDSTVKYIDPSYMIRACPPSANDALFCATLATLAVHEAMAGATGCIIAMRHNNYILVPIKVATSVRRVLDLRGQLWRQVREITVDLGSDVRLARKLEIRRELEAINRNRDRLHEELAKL

Potency, inactive:
CCCCCCCCCCCCCCCC(=O)OC[C@H](O)[C@H]1OC[C@@H](O)[C@@H]1O
CCCCC(=O)OCC(=O)[C@]1(O)Cc2c(O)c3c(c(O)c2[C@H](OC2CC(NC(=O)C(F)(F)F)C(O)C(C)O2)C1)C(=O)c1c(OC)cccc1C3=O (stereo partly specified)
C[C@H]1OC(OC2C(O)[C@@H](O)C(OC3C(O)[C@@H](O)C(O)O[C@@H]3CO)O[C@@H]2CO)[C@H](O)C(O)C1N[C@H]1C=C(CO)[C@@H](O)[C@H](O)C1O (stereo partly specified)
CCN(CC)CC(=O)Nc1c(C)cc(C)cc1C
CC(=O)N[C@H]1[C@H](O[C@@H]2c3ccc(c(Cl)c3)Oc3cc4cc(c3O[C@@H]3O[C@H](CO)[C@@H](O)[C@H](O)C3C)Oc3ccc(cc3Cl)C[C@H]3NC(=O)[C@@H](N)c5ccc(O)c(c5)Oc5cc(O)cc(c5)[C@H](NC3=O)C(=O)N[C@H]4C(=O)N[C@H]3C(=O)N[C@@H]2C(=O)N[C@@H](C(=O)O)c2cc(O)cc(O[C@H]4O[C@H](CO)[C@@H](O)C(O)[C@@H]4O)c2-c2cc3ccc2O)O[C@H](CO)[C@@H](O)[C@@H]1O (stereo partly specified)
NC(=O)c1ncn(C2OC(CO)C(O)C2O)c1N (stereo unspecified)
C[C@H]1[C@@H](OC(=O)CCC(=O)O)OC2OC3(C)CC[C@H]4[C@H](C)CC[C@@H]1[C@@]24OO3 (stereo partly specified)
CC1(Cn2ccnn2)[C@H](C(=O)O)N2C(=O)C[C@H]2S1(=O)=O (stereo partly specified)
CN(C)CC/C=C1\c2ccccc2COc2ccc(CC(=O)O)cc21
CCCC(=O)O[C@]1(C(=O)COC(C)=O)CC[C@H]2C3C[C@H](F)C4=CC(=O)C=CC4(C)[C@@]3(F)[C@@H](O)CC21C (stereo partly specified)
OCCN1CC(O)C(O)C(O)C1CO (stereo unspecified)
COc1cc2c(cc1O)CCN[C@@]21CS[C@H]2c3c(OC(C)=O)c(C)c4c(c3C(COC1=O)N1C2C2c3c(cc(C)c(OC)c3O)CC([C@@H]1O)N2C)OCO4 (stereo partly specified)
CC(CCC(=O)O)C1CCC2C3C(=O)C[C@@H]4CC(=O)CC[C@@]4(C)C3CC(=O)[C@]12C (stereo partly specified)
C[n+]1c2cc(N)ccc2cc2ccc(N)cc21
O=C(OC[C@@H]1O[C@@](O)(COC(=O)c2cccnc2)[C@H](OC(=O)c2cccnc2)[C@H]1OC(=O)c1cccnc1)c1cccnc1
O=[N+]([O-])O[C@H]1CO[C@H]2[C@@H]1OC[C@H]2O
COc1cccc(OC)c1C(=O)NC1C(=O)N2C1SC(C)(C)C2C(=O)O (stereo unspecified)
NC[C@@H]1O[C@H](OC2[C@@H](CO)O[C@@H](OC3[C@H](O)[C@H](N)C[C@H](N)[C@H]3OC3O[C@H](CO)[C@@H](O)[C@H](O)[C@@H]3N)[C@H]2O)C(N)[C@H](O)[C@@H]1O (stereo partly specified)
Cc1ccc(S(=O)(=O)NC(=O)NC(C)Cc2ccccc2)cc1 (stereo unspecified)
OCCOC[C@H]1O[C@H](OCCO)[C@H](OCCO)[C@@H](OCCO)[C@@H]1OCCO (tested in a mixture with another compound)
C[S+](C)CC[C@H](N)C(=O)O
CC[C@@H]1/C=C(\C)C[C@H](C)C[C@H](OC)[C@H]2O[C@@](O)(C(=O)C(=O)N3CCCC[C@H]3C(=O)O[C@H](/C(C)=C/[C@@H]3CC[C@H](Cl)[C@H](OC)C3)[C@H](C)[C@@H](O)CC1=O)[C@H](C)C[C@@H]2OC
NC(=O)C1CC2(NC(=O)NC2=O)c2cc(F)ccc2O1 (stereo unspecified)
CN1[C@@H]2CC[C@@H]1CC(OC(=O)[C@H](CO)c1ccccc1)C2 (stereo partly specified)
CC[C@@]1(O)C[C@H](O[C@H]2C[C@@H](N(C)C)[C@@H](O[C@H]3C[C@@H](O)[C@@H](O[C@H]4CCC(=O)[C@@H](C)O4)[C@@H](C)O3)[C@@H](C)O2)c2c(cc3c(c2O)C(=O)c2c(O)cccc2C3=O)[C@H]1C(=O)OC
